Here are results for five molecules from PubChem BioAssay.

The term viability denotes a read-out of living cells in per cent, often relative to untreated cells. For orientation: inhibition means the relative decrease from the control value, in per cent.

A short description of experiment [1]: reducers of endogenous Her2 protein level, primary screen, SKBR3 breast tumor cells, AlphaScreen, ATP viability (AID 461).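 For Her2 level: lower value means less Her2 protein in the cells.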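 For viability: percent of carrier control wells set as 100% viability.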 The conditions noted are these: 18-24 h, measured here: SKBR3 viability, ATP luminescence, at 10 µM.
Experiment [2] addresses Receptor tyrosine-protein kinase erbB-2 (Homo sapiens) (UniProt P04626). Described as above. The settings on record: 18-24 h, at 10 µM, stronger effect = lower value.
A short description of experiment [3]: SK-BR-3 cell growth inhibitors, pilot screen, 24 h, human (AID 572;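 active = viability at or below 10% of carrier control in both of two separate runs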;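 note: compound exposure lasted between 18 and 24 h rather than exactly 24 h; 100% = carrier-treated control wells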). The conditions noted are these: SK-BR-3 viability, CellTiter-Glo luminescence, at 10 µM, stronger effect = lower value.
The nature of experiment [4]: HUVEC growth inhibition – cell-based, human, primary screen (AID 575;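 active = viability at or below 30% in both replicate assays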;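 note: 100% = median of untreated cell wells with 0.1% DMSO on each plate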). The conditions noted are these: HUVEC proliferation, CellTiter-Glo luminescence, 72 h; at 10 µM; stronger effect = lower value. For orientation: ATP-based viability assays read luminescence as a measure of living cells.
The nature of experiment [5]: growth inhibitors of H69AR lung tumor, primary screen, human, duplicate replicates (AID 580;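 active = viability at or under a set limit in both replicates, limit being median viability minus 3 SD, cut at about 48% in these data, passing the limit was not always enough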;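 note: 100% = mean luminescence of untreated wells and 0% = no signal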). The settings on record: H69AR lung tumor cells viability, ATP luminescence, 72 h; at 10 µM; stronger effect = lower value.
The nature of experiment [6]: reversal of MRP1-mediated doxorubicin resistance, pilot screen, H69AR cells, doxorubicin co-treatment (AID 601;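 active = viability loss from added drug above about 55%, and viability with drug at most 40%, in both replicates, limit read from the data, passing the limit was not always enough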). The conditions noted are these: CellTiter-Glo, 72 h, at 10 µM; for differential viability (reversal): stronger effect = higher value.
A short description of experiment [7]: 384-well plate pilot, post-Golgi transport modulator project, inhibition of yeast transport mutant growth (AID 636; in the data active = inhibition above about 31%). The settings on record: absorbance 615 nm, about 18 h, stronger effect = higher value.
Experiment [8] is described as follows: growth suppression of yeast trafficking mutant, preliminary HTS, modulators of trafficking downstream of Golgi apparatus project, 1536-format plate, OD 615 nm (AID 637; in the data active = inhibition above about 30%). The settings on record: yeast transport mutant growth, absorbance 615 nm, 18 h; stronger effect = higher value.
A short description of experiment [9]: OD615 S. cerevisiae growth inhibition, permissive medium, pilot counter-assay, permissive growth control for S. cerevisiae lifespan shortening project (AID 705;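 active = growth inhibition above 25% in both replicates, a cutoff set 3 SD above the mean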). The conditions noted are these: OD615, 24 h, at 10 µM, stronger effect = higher value.
The nature of experiment [10]: Restrictive medium S. cerevisiae growth inhibition, OD615, pilot screen of yeast lifespan reduction project, restrictive growth control (AID 706;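 active = growth inhibition above a set limit, 3 SD over mean compound inhibition, in both replicates, cut at about 43% in these data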;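 note: modified DeaD lifespan yeast strain shifted to restrictive glucose medium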). The conditions noted are these: OD615, 48 h, at 10 µM, stronger effect = higher value.
Experiment [11] can be described thus: viability gain of MRP-1-high H69AR cells under doxorubicin, pilot screen, MRP-1 activator project, CellTiter-Glo, duplicate (AID 807;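 active = viability increase at or above a cutoff of the median across tested compounds plus 3 SD, cut at about 8.5% in these data, passing the limit was not always enough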;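 note: compound pretreatment 18-22 h then 72 h combined with doxorubicin; 0% = doxorubicin alone and 100% = vehicle without doxorubicin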). The conditions noted are these: H69AR viability with doxorubicin, CellTiter-Glo luminescence; at 10 µM; stronger effect = higher value.
Experiment [12] can be described thus: growth suppression of beta-catenin knockout HCT116, pilot screen, human colon tumor cells (AID 823;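 active = cell viability at or below a set limit in both duplicate runs, the limit being the all-compound median minus 4 SD, cut at about 23% in these data, passing the limit was not always enough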;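 note: 0% = wells killed by 20 µM Hyamine and 100% = untreated DMSO cell wells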). The settings on record: CellTiter-Glo, 60 h, at 10 µM, stronger effect = lower value.
The nature of experiment [13]: growth suppression of PTEN-deleted HCT116, pilot screen, cell-based, HCT116 clonal line, CellTiter-Glo (AID 824;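 active = viability at or below 27.92% in each of two runs, the all-compound median minus 4 SD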;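 note: 0% = 20 µM Hyamine control and 100% = vehicle cell control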). The settings on record: 60 h, at 10 µM, stronger effect = lower value.
Experiment [14] in a line: inhibitors of the yeast RAM network, pilot screen, dse1pr::URA3 reporter, 5-FOA selection (AID 869;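 active = inhibition over a set limit, the all-compound mean plus 3 SD, in both replicate runs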;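 note: 0% = DMSO wells with no growth and 100% = 10 µM 1-NA-PP1 with full growth; RAM network block rescues cells from 5-FOA so hits raise OD615 growth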). The settings on record: S. cerevisiae dse1pr::URA3 5-FOA growth, OD615, 2 d; at 10 µM; stronger effect = higher value; strain carries analog-sensitive mutant Cbk1 kinase.
The nature of experiment [15]: RAM signaling pathway blockade in yeast – S. cerevisiae, Pdr1DBD-CYC8 efflux-inhibited sensitized strain, primary screen (AID 1298;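 active = RAM network inhibition above 8.4% in each of two replicates, 3 SD over the compound average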;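 note: 0% = DMSO untreated cells without growth and 100% = 10 µM 1-NA-PP1 full growth; higher means more yeast growth rescued from 5-FOA killing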). The settings on record: S. cerevisiae cbk1-as DSE1-URA3 strain, 5-FOA growth OD615, 2 d; at 50 µM; stronger effect = higher value.
Setting [16] is: H69AR cells + 2 uM doxorubicin, measured here: viability with 2 uM doxorubicin, stronger effect = lower value.
The mark [17] stands for this setting: H69AR cells, compound alone cytotoxicity.

Each structure is given as a SMILES string. Results filed as inconclusive are left out. Activity calls are given as the source filed them.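 Rule for the calls, unless noted: active = Her2 level under about 52% in both replicate screens, with viability over 70% of control (limit read from the data); inconclusive = Her2 under the limit in one screen only, or viability under 70%; inactive = Her2 level above the set limit.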

Sequence of Receptor tyrosine-protein kinase erbB-2 (Homo sapiens) (P04626 whole entry, looked up): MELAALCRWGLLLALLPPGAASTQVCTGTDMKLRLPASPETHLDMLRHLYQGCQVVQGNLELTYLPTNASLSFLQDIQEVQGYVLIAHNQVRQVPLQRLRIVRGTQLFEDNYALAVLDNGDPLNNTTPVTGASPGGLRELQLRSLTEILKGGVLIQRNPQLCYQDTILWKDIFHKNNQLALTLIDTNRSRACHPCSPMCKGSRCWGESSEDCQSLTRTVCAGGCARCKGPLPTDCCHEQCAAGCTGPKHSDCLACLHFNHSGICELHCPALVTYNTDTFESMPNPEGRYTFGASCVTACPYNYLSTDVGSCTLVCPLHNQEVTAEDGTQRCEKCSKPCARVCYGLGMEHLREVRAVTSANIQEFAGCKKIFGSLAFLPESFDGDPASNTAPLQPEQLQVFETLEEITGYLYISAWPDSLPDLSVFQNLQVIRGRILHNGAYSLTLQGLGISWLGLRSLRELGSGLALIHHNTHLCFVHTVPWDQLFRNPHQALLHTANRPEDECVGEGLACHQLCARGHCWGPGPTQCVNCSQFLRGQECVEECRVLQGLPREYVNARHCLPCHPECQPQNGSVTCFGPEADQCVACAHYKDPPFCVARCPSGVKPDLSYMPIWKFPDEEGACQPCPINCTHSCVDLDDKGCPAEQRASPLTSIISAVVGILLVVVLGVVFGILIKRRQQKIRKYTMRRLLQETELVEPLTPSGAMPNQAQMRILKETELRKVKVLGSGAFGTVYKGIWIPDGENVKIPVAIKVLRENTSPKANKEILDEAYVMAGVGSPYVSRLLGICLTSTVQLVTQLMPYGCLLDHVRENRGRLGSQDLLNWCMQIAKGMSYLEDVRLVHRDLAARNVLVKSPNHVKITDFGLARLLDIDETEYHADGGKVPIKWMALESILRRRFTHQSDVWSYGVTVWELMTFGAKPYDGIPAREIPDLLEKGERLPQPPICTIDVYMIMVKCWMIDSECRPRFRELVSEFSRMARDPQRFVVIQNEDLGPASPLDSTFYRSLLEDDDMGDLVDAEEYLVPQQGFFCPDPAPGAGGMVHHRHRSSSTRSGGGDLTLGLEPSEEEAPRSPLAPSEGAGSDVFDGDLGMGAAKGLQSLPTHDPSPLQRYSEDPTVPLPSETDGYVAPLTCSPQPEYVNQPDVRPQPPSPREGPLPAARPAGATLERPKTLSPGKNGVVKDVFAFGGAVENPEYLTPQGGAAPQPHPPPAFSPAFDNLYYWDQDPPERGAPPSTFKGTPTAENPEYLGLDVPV

`COCCNC(=O)CN1CCN(Cc2cccc(Cl)c2)C1=O`: the viability in [1] is 102%; in experiment [3] it was 102% (inactive); in [4] it was 99.3% (inactive); in experiment [5], 103% (inactive); in experiment [6] (setting [16]), 85.4%; in experiment [6] (setting [17]), 103%. Moreover, the viability was 102% (inactive) in experiment [12] and 95.5% (inactive) in experiment [13]. In experiment [2], the Her2 level was 112% (inactive). Also, in experiment [6] (H69AR cells + 2 uM doxorubicin), the differential viability (reversal) was 17.5% (inactive). For the same molecule, the results for the inhibition in [7], in experiment [8] and in [14] were -5.47% (inactive), -3.93% (inactive) and 0.485% (inactive), respectively. Further, the growth inhibition in experiment [9] is 6.16% (inactive); in [10], 1.19% (inactive). The viability increase in [11] was -0.8% (inactive). Moreover, in [15], the RAM network inhibition was -0.14% (inactive).
Regarding `Cc1ccc(-n2ncc3c(N4CCCC(C)C4)ncnc32)c(C)c1` (stereo not given), the viability in experiment [1] was 104%; in experiment [3], 104% (inactive); in [4], 60.2% (inactive); in experiment [5] it was 61.6% (inactive); in experiment [6] (setting [16]), 23.4%; in experiment [6] (setting [17]) it was 61.6%. Besides, the viability in [12] is 80.5% (inactive); in experiment [13], 80.4% (inactive). In addition, in experiment [2], the Her2 level was 78.5% (inactive). Moreover, in experiment [6] (H69AR cells + 2 uM doxorubicin), the differential viability (reversal) was 38.2% (inactive). Also, the inhibition was -5.07% (inactive) in experiment [7], 8% (inactive) in [8] and 0.12% (inactive) in experiment [14]. The growth inhibition in experiment [9] was -2.59% (inactive); in experiment [10], 10% (inactive). Also, in [11], the viability increase is -8.5% (inactive). Also, in experiment [15], the RAM network inhibition is 2.4% (inactive).
As for `COc1ccc(N(C)C(=O)CCS(=O)(=O)c2cccc3nonc23)c(OC)c1`, the viability is 89% in experiment [1]; 89% (inactive) in experiment [3]; 95.7% (inactive) in experiment [4]; 104% (inactive) in [5]; 93.9% in experiment [6] (setting [16]); 104% in experiment [6] (setting [17]). For the same molecule, the viability was 100% (inactive) in experiment [12] and 98.8% (inactive) in [13]. For the same molecule, the Her2 level in [2] is 86.5% (inactive). Further, in experiment [6] (H69AR cells + 2 uM doxorubicin), the differential viability (reversal) is 9.71% (inactive). Besides, the inhibition in [7] is -6.71% (inactive); in experiment [8] it was -3.49% (inactive); in experiment [14] it was 1.43% (inactive). The values for the growth inhibition in experiment [9] and in experiment [10] were -16.1% (inactive) and -20.6% (inactive), respectively. Also, the viability increase in experiment [11] is -0.31% (inactive). Further, in [15], the RAM network inhibition is 3.65% (inactive).
As for `COc1ccc(S(=O)(=O)Nc2ccc(F)c(Cl)c2)cc1OC`, the viability in experiment [1] was 97.5%; in experiment [3], 97.5% (inactive); in experiment [4], 106% (inactive); in experiment [5], 96.6% (inactive); in experiment [6] (setting [16]), 92.3%; in experiment [6] (setting [17]) it was 96.6%. The viability in experiment [12] was 86.3% (inactive); in experiment [13], 87.6% (inactive). In experiment [2], the Her2 level is 93.5% (inactive). The differential viability (reversal) in experiment [6] (H69AR cells + 2 uM doxorubicin) was 4.3% (inactive). Besides, the values for the inhibition in experiment [7], in [8] and in experiment [14] were -2.21% (inactive), -10.2% (inactive) and 0.595% (inactive), respectively. For the same molecule, the growth inhibition in [9] is -15.3% (inactive); in experiment [10], 4.31% (inactive). For the same molecule, the viability increase in [11] is -1.4% (inactive). Further, the RAM network inhibition in [15] was 1.81% (inactive).
As to `Cc1nc2ccccc2c2oc(C(=O)N3CCN(C(=O)c4ccco4)CC3)cc12`, the viability in experiment [1] is 79%; in experiment [3], 79% (inactive); in [4] it was 87.4% (inactive); in experiment [5], 83.1% (inactive); in experiment [6] (setting [16]), 83.4%; in experiment [6] (setting [17]), 83.1%. Further, the viability is 101% (inactive) in experiment [12] and 107% (inactive) in experiment [13]. The Her2 level in [2] is 95.5% (inactive). Moreover, the differential viability (reversal) in experiment [6] (H69AR cells + 2 uM doxorubicin) is -0.275% (inactive). Also, the inhibition in [7] was -2.69% (inactive); in experiment [8], 1.67% (inactive); in experiment [14] it was 0.195% (inactive). Further, the growth inhibition was -6.06% (inactive) in [9] and 2.71% (inactive) in experiment [10]. For the same molecule, in [11], the viability increase was -5.18% (inactive). In addition, the RAM network inhibition in experiment [15] is 2.11% (inactive).
